Records with an inconclusive call do not appear. Activity calls are given as the source filed them. Unless noted, calls come from the whole dose curve.
Columns and labels:
[1] = Nuclear factor erythroid 2-related factor 2/antioxidant responsive element (Nrf2/ARE) small molecule agonists: luciferase reporter gene qHTS assay in human keratinocytes (AID 1919969); note: nearly all actives have a fitted effect of over 35% in size
[2] = molecular target: Gonadotropin-releasing hormone receptor (Homo sapiens) (UniProt P30968); test: Human gonadotropin-releasing hormone receptor (GnRHR) small molecule agonists, calcium flux assay in GnRHR-HEK293 cells (AID 1920063); note: nearly all actives have a fitted effect of over 35% in size
Outline: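 Fluorescence kinetics (480 nm excitation, 540 nm emission; 3 min, 1 s steps) report calcium mobilisation in human GnRHR-HEK293 cells in agonist mode. Dye incubation: 1 h, 37 C.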

[3] = molecular target: KiSS-1 receptor (Homo sapiens) (UniProt Q969F8); test: Human kisspeptin (KISS1R) small molecule agonists, calcium flux assay in KISS1R-HEK293 cells (AID 1920064; active = well fitted activation curve with a large enough effect in the repeat runs)
Outline: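 Measures KISS1R agonism through calcium-sensitive dye fluorescence in stably transfected HEK293 cells, read for 3 min after pin-tool compound delivery; 15-point titrations in triplicate.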

[4] = G protein-coupled receptor (GPCR) small molecule agonists, calcium flux assay: HEK293 wild type cell line counter screen (AID 1920065)
Outline: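 Readout: fluorescence at 480 nm excitation/540 nm emission, sampled at 1 s intervals for 3 min. Cells had been cultured 18 h, then dye-loaded 1 h at 37 C before compound or ATP addition.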

[5] = p53 small molecule agonists, cell-based qHTS assay with human liver microsomes (AID 1963577);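 note: p53 response element beta-lactamase reporter cells with liver microsomes plus NADPH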
Outline: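 Steps: plate p53RE-bla cells, incubate 5 h at 37 C; add compound in DMSO; add microsomes (0.5 mg/mL final) and NADPH (0.5 mg/mL final); incubate 16 h at 37 C; add LiveBLAzer, 2 h RT; read fluorescence.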

[6] = p53 small molecule agonists, cell-based qHTS assay with rat liver microsomes (AID 1963578)
Outline: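 Metabolic activation is supplied by rat liver microsomes with NADPH (each 0.5 mg/mL final). p53RE-bla cells incubate with compound 16 h at 37 C; reporter activity is measured by LiveBLAzer fluorescence.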

[7] = p53 small molecule agonists, cell-based qHTS assay with human liver microsomes: qHTS cell viability counter screen (AID 1963579); note: nearly all actives have a fitted effect of over 45% in size
Outline: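 After the 460/530 nm beta-lactamase read, CellTiter-Glo was added to the same wells and luminescence measured after 30 min at room temperature, giving viability of p53RE-bla cells treated 16 h with compounds plus microsomes and NADPH.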

[8] = p53 small molecule agonists, cell-based qHTS assay: qHTS cell viability counter screen (AID 1963581); note: nearly all actives have a fitted effect of over 45% in size
Outline: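 In the same plates used for the p53 bla reporter, HCT-116 cells given compounds for 16 h at 37 C received CellTiter-Glo; luminescence was recorded 30 min later at room temperature.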

[9] = p53 small molecule agonists, cell-based qHTS assay (AID 1963582; active = well fitted activation curve with a large enough effect in the signal ratio in the repeat runs, not every such curve was filed as active; the % refers to the signal ratio)
Outline: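 Compounds are pin-transferred in DMSO onto p53RE-bla cells and incubated 16 h at 37 C. The B/G FRET beta-lactamase substrate is then applied for 2 h at RT and fluorescence recorded.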

[10] = molecular target: 5-hydroxytryptamine receptor 2A (Homo sapiens) (UniProt P28223); test: 5-hydroxytryptamine receptor 2A (HTR2A) small molecule antagonists, cell-based qHTS assay (AID 1963586); note: nearly all actives have a fitted effect of over 45% in size
Outline: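 Antagonist-mode intracellular calcium assay: DOI (4 nM) added after 5 min compound pre-incubation at room temperature to dye-loaded HTR2A-CHO cells. Fluorescence followed for 3 min, sampled every second.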

[11] = molecular target: 5-hydroxytryptamine receptor 2A (Homo sapiens) (UniProt P28223); test: 5-hydroxytryptamine receptor 2A (HTR2A) small molecule agonists, cell-based qHTS assay (AID 1963587); note: nearly all actives have a fitted effect of over 30% in size
Outline: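 HTR2A-CHO cells, plated 18 h at 37 C/5% CO2, dye-loaded 1 h at 37 C; compounds in DMSO added by pin tool (agonist mode). Intracellular calcium flux read as kinetic fluorescence on FDSS over 2 min at 1 s intervals.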

[12] = molecular target: Muscarinic acetylcholine receptor M1 (Homo sapiens) (UniProt P11229); test: Cholinergic receptor muscarinic 1 (CHRM1) small molecule agonists, cell-based qHTS assay (AID 1963589); note: nearly all actives have a fitted effect of over 35% in size
Outline: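 Each compound was tested at 15 concentrations across three independent runs on dye-loaded CHO cells stably expressing human CHRM1, reading intracellular calcium fluorescence kinetically at 1 sec intervals.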

[13] = cAMP Responsive Elements (CRE) small molecule agonists, cell-based qHTS assay (AID 1963590)
Outline: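 Cell line: CRE-bla HEK 293T; medium DMEM/10% dialyzed FBS/0.1 mM NEAA/1 mM pyruvate/25 mM HEPES; 3 h compound exposure; beta-lactamase FRET readout after 2 h substrate loading at RT.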

[14] = cAMP Responsive Elements (CRE) small molecule antagonists, cell-based qHTS assay (AID 1963591; active = well fitted inhibition curve with a large enough effect in the signal ratio in the repeat runs, not every such curve was filed as active; the % refers to the signal ratio)
Outline: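 Inhibition of NKH477-driven (0.25 uM final) CRE-beta-lactamase signal in HEK293T cells, 3 h compound exposure at 37 °C, detected by FRET substrate fluorescence.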

[15] = molecular target: Beta-2 adrenergic receptor (Homo sapiens) (UniProt P07550); test: Adrenergic beta2 receptor (ADRB2) small molecule antagonists, cell-based qHTS assay (AID 1963592); note: series mostly up to about 92 µM; nearly all actives have a fitted effect of over 50% in size
Outline: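 Cells (CHO, stable ADRB2 overexpression) incubated 18-20hr at 37C; compounds added from DMSO; agonist mix (1nM isoproterenol, 100uM IBMX, 25uM Ro-20-1724) added; 0.5hr RT; d2-cAMP and anti-cAMP-cryptate added; 1hr RT; 665/615 nm read.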

[16] = molecular target: D(2) dopamine receptor (Homo sapiens) (UniProt P14416); test: Dopamine D2 receptor (DRD2) small molecule agonists, cell-based qHTS assay (AID 1963594); note: nearly all actives have a fitted effect of over 35% in size
Outline: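 HEK293 cells stably expressing DRD2 were cultured 24 h at 37 C, then given Ro20-1724 (0.1 mM final) and compounds for 10 min at room temperature. NKH477 (200nM) was then added for 30 min. cAMP was read by HTRF.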

[17] = molecular target: D(2) dopamine receptor (Homo sapiens) (UniProt P14416); test: Dopamine D2 receptor (DRD2) small molecule antagonists, cell-based qHTS assay (AID 1963595; active = well fitted inhibition curve with a large enough effect in the signal ratio in the repeat runs, with a control signal flat; the % refers to the signal ratio)
Outline: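 Antagonist mode in DRD2-HEK293 cells: after compound addition with 0.1 mM Ro20-1724, cells received quinpirole (12 nM) and NKH477 (200 nM) for 30 min at room temperature; HTRF cAMP read after 1 h detection.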

[18] = p53 small molecule agonists, cell-based qHTS assay with rat liver microsomes: qHTS cell viability counter screen (AID 1963580); note: nearly all actives have a fitted effect of over 45% in size
Outline: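 In HCT-116 cells carrying a p53 response element-bla reporter, compounds were metabolically activated in situ by rat liver microsomes with NADPH over 16 h. Cell ATP content then served as the cytotoxicity measure.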

[19] = molecular target: Beta-2 adrenergic receptor (Homo sapiens) (UniProt P07550); test: Adrenergic beta2 receptor (ADRB2) small molecule agonists, cell-based qHTS assay (AID 1963593);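 note: CHO cells stably overexpressing human ADRB2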
Outline: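 CHO cells stably over-expressing ADRB2 were plated overnight at 37C, then dosed with compounds plus a stimulation mix containing 100uM IBMX and 25uM Ro-20-1724 for 0.5hr at room temperature. cAMP was measured by HTRF competition, 1hr.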

[20] = molecular target: Muscarinic acetylcholine receptor M1 (Homo sapiens) (UniProt P11229); test: Cholinergic receptor muscarinic 1 (CHRM1) small molecule antagonists, cell-based qHTS assay (AID 1963588); note: nearly all actives have a fitted effect of over 40% in size
Outline: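 CHRM1-CHO calcium-flux assay, antagonist mode. Cells were seeded 18 h, dye-loaded 1 h at 37 C and given compound for 5 min at RT, then acetylcholine was added at 50nM. FDSS fluorescence was read 3 min; 15 concentrations, three runs.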

Measured: Potency

Chain of KiSS-1 receptor (Homo sapiens) (Q969F8 whole entry, looked up): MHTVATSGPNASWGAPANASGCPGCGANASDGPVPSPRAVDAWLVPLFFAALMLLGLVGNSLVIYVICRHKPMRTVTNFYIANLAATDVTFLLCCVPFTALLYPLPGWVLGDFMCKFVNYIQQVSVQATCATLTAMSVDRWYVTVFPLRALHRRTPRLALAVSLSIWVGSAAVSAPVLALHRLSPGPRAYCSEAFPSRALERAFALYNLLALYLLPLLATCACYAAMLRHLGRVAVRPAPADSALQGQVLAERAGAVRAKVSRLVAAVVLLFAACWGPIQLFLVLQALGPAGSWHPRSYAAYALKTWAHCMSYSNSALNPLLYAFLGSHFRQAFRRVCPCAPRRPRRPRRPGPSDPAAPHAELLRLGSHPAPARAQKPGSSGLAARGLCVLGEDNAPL
Chain of Muscarinic acetylcholine receptor M1 (Homo sapiens) (P11229 whole entry, looked up): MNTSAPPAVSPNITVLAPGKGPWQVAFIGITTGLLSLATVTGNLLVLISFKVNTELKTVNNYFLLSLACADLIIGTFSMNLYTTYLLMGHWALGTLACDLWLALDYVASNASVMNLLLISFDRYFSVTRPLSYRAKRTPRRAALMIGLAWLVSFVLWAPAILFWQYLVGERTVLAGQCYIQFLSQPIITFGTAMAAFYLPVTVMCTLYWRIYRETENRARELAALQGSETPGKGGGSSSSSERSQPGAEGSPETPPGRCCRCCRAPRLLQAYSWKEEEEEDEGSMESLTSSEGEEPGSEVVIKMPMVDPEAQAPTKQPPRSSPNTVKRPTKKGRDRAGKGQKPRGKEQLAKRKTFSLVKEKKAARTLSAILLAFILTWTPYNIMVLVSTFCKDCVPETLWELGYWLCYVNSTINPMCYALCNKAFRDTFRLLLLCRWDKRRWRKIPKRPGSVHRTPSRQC
Chain of 5-hydroxytryptamine receptor 2A (Homo sapiens) (P28223 whole entry, looked up): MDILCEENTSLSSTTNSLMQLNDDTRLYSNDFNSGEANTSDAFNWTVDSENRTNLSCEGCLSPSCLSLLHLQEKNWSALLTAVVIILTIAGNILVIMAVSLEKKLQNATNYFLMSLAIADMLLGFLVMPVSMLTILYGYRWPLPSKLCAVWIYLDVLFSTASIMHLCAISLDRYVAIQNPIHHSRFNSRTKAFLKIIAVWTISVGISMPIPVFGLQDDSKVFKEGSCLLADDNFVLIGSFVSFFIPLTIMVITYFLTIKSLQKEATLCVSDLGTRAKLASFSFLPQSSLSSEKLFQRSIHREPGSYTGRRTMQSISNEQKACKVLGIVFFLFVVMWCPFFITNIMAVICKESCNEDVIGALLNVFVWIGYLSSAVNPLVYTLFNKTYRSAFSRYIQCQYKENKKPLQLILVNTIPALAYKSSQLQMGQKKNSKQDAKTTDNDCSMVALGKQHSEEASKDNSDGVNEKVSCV
Chain of D(2) dopamine receptor (Homo sapiens) (P14416 whole entry, looked up): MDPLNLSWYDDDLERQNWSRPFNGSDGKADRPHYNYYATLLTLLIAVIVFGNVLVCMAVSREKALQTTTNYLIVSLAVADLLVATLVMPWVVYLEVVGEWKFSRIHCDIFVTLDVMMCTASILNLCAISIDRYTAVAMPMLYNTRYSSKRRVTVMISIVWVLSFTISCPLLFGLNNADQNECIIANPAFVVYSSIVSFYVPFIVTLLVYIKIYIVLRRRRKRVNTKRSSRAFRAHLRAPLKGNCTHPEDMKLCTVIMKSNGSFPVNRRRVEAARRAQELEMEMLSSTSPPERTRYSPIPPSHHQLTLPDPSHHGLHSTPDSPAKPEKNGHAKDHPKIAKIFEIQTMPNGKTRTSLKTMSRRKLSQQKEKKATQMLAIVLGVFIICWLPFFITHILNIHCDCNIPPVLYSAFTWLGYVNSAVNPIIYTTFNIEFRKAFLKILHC
Chain of Gonadotropin-releasing hormone receptor (Homo sapiens) (P30968 whole entry, looked up): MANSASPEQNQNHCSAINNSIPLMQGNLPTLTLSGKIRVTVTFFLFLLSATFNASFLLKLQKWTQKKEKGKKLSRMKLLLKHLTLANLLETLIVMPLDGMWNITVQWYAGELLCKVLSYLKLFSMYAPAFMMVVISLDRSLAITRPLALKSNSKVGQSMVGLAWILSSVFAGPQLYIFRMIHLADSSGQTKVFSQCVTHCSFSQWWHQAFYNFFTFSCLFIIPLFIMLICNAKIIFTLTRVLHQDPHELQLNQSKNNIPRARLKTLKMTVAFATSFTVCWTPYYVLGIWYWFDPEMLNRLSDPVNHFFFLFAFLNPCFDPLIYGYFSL
Chain of Beta-2 adrenergic receptor (Homo sapiens) (P07550 whole entry, looked up): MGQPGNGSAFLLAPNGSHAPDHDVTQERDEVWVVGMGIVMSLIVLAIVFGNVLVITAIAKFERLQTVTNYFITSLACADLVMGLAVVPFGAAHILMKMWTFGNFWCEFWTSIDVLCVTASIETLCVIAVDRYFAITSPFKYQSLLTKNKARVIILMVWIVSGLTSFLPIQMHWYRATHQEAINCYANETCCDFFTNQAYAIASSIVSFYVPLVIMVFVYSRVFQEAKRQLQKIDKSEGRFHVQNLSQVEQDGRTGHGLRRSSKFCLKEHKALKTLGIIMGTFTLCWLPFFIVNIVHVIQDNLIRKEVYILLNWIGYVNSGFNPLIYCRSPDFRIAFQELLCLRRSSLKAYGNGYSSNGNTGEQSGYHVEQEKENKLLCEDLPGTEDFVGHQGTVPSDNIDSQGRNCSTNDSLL

CC(CC(=O)O)CC(C)(C)C (stereo not drawn)
inactive: [1] | [2] | [3] | [4] | [5] | [6] | [7] | [8] | [9] | [10] | [11] | [12] | [13] | [14] | [15] | [16] | [17]

Nc1ccc(C(=O)Oc2ccccc2)c(O)c1
inactive: [1] | [3] | [4] | [5] | [6] | [7] | [18] | [8] | [9] | [10] | [11] | [13] | [14] | [16] | [17]

NC(N)=NC(=O)Cc1c(Cl)cccc1Cl
inactive: [2] | [3] | [4] | [5] | [6] | [7] | [18] | [8] | [9] | [13] | [14] | [15] | [19] | [17]

CCn1nc(Cc2ccccc2)cc1C1CCN(C[C@H]2C[C@H](N(C)[C@@H](C(=O)O)C(C)C)C[C@@H]2c2cccc(F)c2)CC1
inactive: [1] | [3] | [4] | [5] | [6] | [7] | [18] | [8] | [10] | [11] | [20] | [12] | [15] | [16]

CCOC(=O)C(=O)OCC
inactive: [1] | [2] | [3] | [5] | [6] | [7] | [18] | [9] | [10] | [11] | [20] | [12] | [13] | [14] | [15] | [17]

CC(C)(C)c1cc(C=O)cc(C(C)(C)C)c1O
inactive: [1] | [2] | [3] | [5] | [6] | [7] | [18] | [8] | [10] | [11] | [12] | [13] | [15] | [16] | [17]

CN(C)C(=O)CNC(=O)Cc1ccccc1
inactive: [1] | [2] | [3] | [4] | [6] | [7] | [18] | [8] | [9] | [11] | [20] | [12] | [13] | [14] | [15] | [19] | [16] | [17]

CC1=CC(=O)CC(C)(C)C1=O
inactive: [1] | [2] | [3] | [4] | [6] | [18] | [8] | [9] | [13] | [14] | [15] | [16] | [17]

COc1ccc(OC(=O)N(CC(=O)O)Cc2ccc(OCCc3nc(-c4ccccc4)oc3C)cc2)cc1
inactive: [1] | [2] | [3] | [4] | [5] | [7] | [18] | [8] | [9] | [20] | [12] | [15] | [16] | [17]

CCOC(=O)CC
inactive: [1] | [2] | [3] | [4] | [5] | [7] | [18] | [9] | [10] | [11] | [20] | [12] | [13] | [14] | [15] | [16] | [17]

CC1CCC(C(C)CS)CC1S (stereo not drawn)
inactive: [1] | [2] | [4] | [5] | [6] | [7] | [18] | [8] | [9] | [10] | [11] | [20] | [12] | [13] | [14] | [15] | [16] | [17]

COc1ccccc1OCC(O)COC(N)=O (stereo not drawn)
inactive: [1] | [2] | [3] | [5] | [6] | [18] | [8] | [9] | [13] | [14] | [15] | [19] | [16] | [17]

CN1CC(=O)NC1=N
inactive: [1] | [2] | [3] | [5] | [6] | [7] | [18] | [8] | [9] | [11] | [20] | [12] | [13] | [15] | [16] | [17]

CCOC(=O)CC(C)O (stereo not drawn)
inactive: [2] | [3] | [4] | [5] | [6] | [18] | [8] | [11] | [12] | [14] | [16] | [17]

Source: PubChem BioAssay (Tox21)
